Test results published in PubChem BioAssay AID686999 (Broad Institute, 2013).
Entries with a potency or affinity are not part of this list. Records with an inconclusive call do not appear. Calls of active or inactive are those of the source.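 How the source made its calls: active means active in every separate test run, each with half-maximal potency at or under twice its top valid dose; inconclusive means the separate test runs give conflicting calls; inactive means inactive in every test run, including signal rising instead.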

Experiment: Cryptococcus growth inhibition by alamar blue – cell lysis, cherry-picks, replicate tests, mechanism study for C. neoformans antifungal project, dose response (AID 686999)
Conditions: 72 h; series mostly up to 35 µM; activity change, negative = inhibition: at the top concentration

Activity change, negative = inhibition, inactive:
O=C(NC(=S)Nc1cc(Cl)ccc1N1CCOCC1)c1ccccc1[N+](=O)[O-] 26.6%
CCCCNC(=S)N/N=C/c1ccc(C#N)cc1 13.6%
O=C(Cc1ccccc1)N[C@H]1C=C[C@@H](CC(=O)N2CCOCC2)O[C@@H]1CO 18.6%
Cc1ccc(C)c(NC(=O)C2(C)CCCN2C(=O)C(C)C)c1 (stereo unspecified) 20.1% [at 56 µM]
O=C(NCCN1CCCCC1)[C@H]1N[C@H]2c3ccc(-c4ccncc4)c(=O)n3C[C@H]2[C@@H]1CO 8.18%
O=C(NC(=S)Nc1ccccc1N1CCOCC1)c1cccc([N+](=O)[O-])c1 3.65%
Cc1cc(C(=O)NC(=S)Nc2ccccc2N2CCOCC2)ccc1[N+](=O)[O-] -3.3%
S=C(NCc1ccccc1)NCC1COc2ccccc2O1 (stereo unspecified) 13.4%
Cc1cc(Cl)ccc1NC(=S)NCc1ccc(F)cc1 12.4%
Cc1cc(C)c2nc(N3CCN(C(=O)c4cccs4)CC3)sc2c1 -5.83%
CC(C)CC1(C)N=C(c2ccccc2)C(=S)N1 (stereo unspecified) 24.5%
O=C(NC(=S)Nc1ccccc1N1CCCC1)c1ccccc1[N+](=O)[O-] 16.2%
COc1cccc(NC(=S)NC(=O)Cc2ccc(Cl)cc2)c1 5.7%
O=C(NC(=S)Nc1ccccc1N1CCCC1)c1ccc([N+](=O)[O-])cc1 2.13%
COc1ccc(CNC(=S)NCc2ccc(OC(C)C)cc2)cc1 13.2%
COC(=O)C1=C(C)N(CC(C)C)C(=S)NC1c1ccc(F)cc1 (stereo unspecified) -6.25% [at 42 µM]
O=C(NC(=S)Nc1cccc(F)c1)c1cccc([N+](=O)[O-])c1 19.7%
CCc1nc(N2CCCCC2C)c2oc3ccccc3c2n1 (stereo unspecified) 14%
O=C(NC(=S)Nc1ccc(Br)cc1)C1CCC1 18.4%
COCCN1C(=S)N[C@@H](c2ccccc2)C(C(=O)OC)=C1C 1.85% [at 42 µM]
COc1ccccc1CNC(=S)NCc1ccc(Cl)cc1 15.5%
